# Shown is part of a subset that was picked to be rich in the strongest signals.
# B1: PX9961W-pdi-543-27-543 (Parabacteroides distasonis) (protein)
# chain: EGNATTTSYFLNDQQAIDAIDGLYERFHQEGCYGRELFWEQGAACDIVWGRTRGYNSLATLAYTGDESPLRDVFSRMYSTMSRANWIIQELVKKEKGTTLTAVEKRSLGEAYFSRGWAHYLIAYRYGTDKQGVPFVRYEDFPDDYDNSIPPQQATVMDNYKLIIEDMDKAIAYLPIFESYDADNRGRAHQAAAVAFKAKTYAYWATWDATQWNNVIEMVNQLENNYNRDLAPTFAELFSSDLKDYWNAEYLWTIPSIGGALPGGTEFPGIILENKGWGKYNGWGQMKPSYDIYEEMAKDGKGNDRLVRSILEYNQEFPFFGETRKFWSTSDLEAGFMINKYMDAFKYSDPVGEGAVSANGDWPTVRVNFPIIRFAEMLLFRAEAYLMTGQADKATADINRIRLRSNLTPLTGTATMKDLYHERRCELAFEFTDHLFDLKRWNRSSNADIKTLADKELNAHPRIRRYEDRANPESAFTIIGYEDYTNKNAYQAHMMVFPYPSEEITKSNGQLKQNEGY
# Key:
# Test in all cases: glycan array binding signal (z-score within array); higher = stronger binding
# Conditions in all cases: glycan notation: IUPAC condensed, linker removed
# [1] = biological target: GlcNAc(b1-3)Gal(b1-4)GlcNAc(b1-3)Gal(b1-4)GlcNAc(b1-3)Gal(b1-4)GlcNAc(b1-3)Gal(b1-4)GlcNAc(b1-2)[GlcNAc(b1-3)Gal(b1-4)GlcNAc(b1-3)Gal(b1-4)GlcNAc(b1-3)Gal(b1-4)GlcNAc(b1-3)Gal(b1-4)GlcNAc(b1-6)]Man(a1-6)[GlcNAc(b1-3)Gal(b1-4)GlcNAc(b1-3)Gal(b1-4)GlcNAc(b1-3)Gal(b1-4)GlcNAc(b1-3)Gal(b1-4)GlcNAc(b1-2)Man(a1-3)]Man(b1-4)GlcNAc(b1-4)[Fuc(a1-6)]GlcNAc
# In short: (§1)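 The Consortium for Functional Glycomics database supplied 3228 glycan arrays, of which those lacking an available protein sequence were dropped. The binding signal, a within-array Z-score, was averaged across arrays of the same protein sequence and across linkers. Negative scores can be read as non-binding.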
# [2] = biological target: GlcNAc(b1-4)[GlcNAc(b1-6)]GalNAc
# In short: as §1
# Kdn(a2-3)Gal(b1-4)GlcNAc = biological target: Kdn(a2-3)Gal(b1-4)GlcNAc
# In short: as §1
# [3] = biological target: Neu5Ac(a2-3)Gal(b1-3)[Fuc(a1-4)]GlcNAc
# In short: as §1
# [4] = biological target: Neu5Ac(a2-3)Gal(b1-3)[Fuc(a1-4)]GlcNAc(b1-3)Gal(b1-3)[Fuc(a1-4)]GlcNAc
# In short: as §1
# [5] = biological target: Neu5Ac(a2-3)Gal(b1-3)[Neu5Ac(a2-6)]GalNAc
# In short: as §1
# [6] = biological target: Neu5Ac(a2-3)Gal(b1-4)GlcNAc(b1-2)Man(a1-3)[Neu5Ac(a2-3)Gal(b1-4)GlcNAc(b1-2)Man(a1-6)]Man(b1-4)GlcNAc(b1-4)GlcNAc
# In short: as §1
# [7] = biological target: Neu5Ac(a2-3)Gal(b1-4)GlcNAc(b1-3)Gal(b1-4)GlcNAc
# In short: as §1
# [8] = biological target: Neu5Ac(a2-3)Gal(b1-4)GlcNAc(b1-3)[Neu5Ac(a2-3)Gal(b1-4)GlcNAc(b1-6)]GalNAc
# In short: as §1
# [9] = biological target: Neu5Ac(a2-3)Gal(b1-4)[Fuc(a1-3)]GlcNAc
# In short: as §1
# [10] = biological target: Neu5Ac(a2-6)Gal(b1-4)GlcNAc(b1-2)Man(a1-3)[GlcNAc(b1-4)][Neu5Ac(a2-6)Gal(b1-4)GlcNAc(b1-2)Man(a1-6)]Man(b1-4)GlcNAc(b1-4)GlcNAc
# In short: as §1
# [11] = biological target: Neu5Ac(a2-6)Gal(b1-4)GlcNAc(b1-2)Man(a1-3)[Neu5Ac(a2-3)Gal(b1-4)GlcNAc(b1-2)Man(a1-6)]Man(b1-4)GlcNAc(b1-4)GlcNAc
# In short: as §1
# [12] = biological target: Neu5Ac(a2-6)Gal(b1-4)GlcNAc(b1-2)Man(a1-3)[Neu5Ac(a2-6)Gal(b1-4)GlcNAc(b1-2)Man(a1-6)]Man(b1-4)GlcNAc(b1-4)GlcNAc
# In short: as §1
# [13] = biological target: Neu5Ac(a2-6)Gal(b1-4)GlcNAc(b1-2)Man(a1-3)[Neu5Ac(a2-6)Gal(b1-4)GlcNAc(b1-2)Man(a1-6)]Man(b1-4)GlcNAc(b1-4)[Fuc(a1-6)]GlcNAc
# In short: as §1
# [14] = biological target: Neu5Ac(a2-6)Gal(b1-4)GlcNAc(b1-3)Gal(b1-4)GlcNAc(b1-3)Gal(b1-4)GlcNAc
# In short: as §1
# [15] = biological target: Neu5Ac(a2-6)Gal(b1-4)GlcNAc(b1-6)GalNAc
# In short: as §1
# [16] = biological target: Neu5Ac(a2-6)Gal(b1-4)GlcNAc6S
# In short: as §1
# [17] = biological target: Neu5Ac(a2-8)Neu5Ac(a2-3)Gal(b1-4)GlcNAc
# In short: as §1
# [18] = biological target: Neu5Ac(a2-8)Neu5Gc(a2-3)Gal(b1-4)GlcNAc
# In short: as §1
# [19] = biological target: Neu5Gc(a2-3)Gal(b1-3)GlcNAc
# In short: as §1
# [20] = biological target: Neu5Gc(a2-3)Gal(b1-3)[Fuc(a1-4)]GlcNAc
# In short: as §1
# [21] = biological target: Neu5Gc(a2-8)Neu5Gc(a2-3)Gal(b1-4)GlcNAc(b1-3)Gal(b1-4)GlcNAc
# In short: as §1
# [22] = biological target: Neu5Gc(a2-8)Neu5Gc(a2-6)Gal(b1-4)GlcNAc
# In short: as §1
binder,measurement,setting,value
B1,glycan array binding signal (z-score),[1],2.07
same,glycan array binding signal (z-score),[2],0.793
same,glycan array binding signal (z-score),Kdn(a2-3)Gal(b1-4)GlcNAc,-0.351
same,glycan array binding signal (z-score),[3],-0.779
same,glycan array binding signal (z-score),[4],2.45
same,glycan array binding signal (z-score),[5],-1.05
same,glycan array binding signal (z-score),[6],-0.589
same,glycan array binding signal (z-score),[7],-0.712
same,glycan array binding signal (z-score),[8],-0.167
same,glycan array binding signal (z-score),[9],-0.648
same,glycan array binding signal (z-score),[10],-0.023
same,glycan array binding signal (z-score),[11],-0.733
same,glycan array binding signal (z-score),[12],-0.249
same,glycan array binding signal (z-score),[13],0.138
same,glycan array binding signal (z-score),[14],-0.315
same,glycan array binding signal (z-score),[15],0.508
same,glycan array binding signal (z-score),[16],-0.912
same,glycan array binding signal (z-score),[17],-0.026
same,glycan array binding signal (z-score),[18],14.4
same,glycan array binding signal (z-score),[19],-0.935
same,glycan array binding signal (z-score),[20],-0.874
same,glycan array binding signal (z-score),[21],-0.859
same,glycan array binding signal (z-score),[22],0.393

# From the supplement of paper PMC8728848
